Assay results taken from the supplement of paper PMC6805474.

Experiments:
[1] = tested on: Schistosoma mansoni schistosomula (LE); test: XTT viability relative to DMSO control; higher = more viable (less active); conditions: 72 h; 10 µM
Experimental: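 XTT/PMS was then added for a further 24 h (72 h total) and A450 was read. % viability = (sample - heat-killed control)/(DMSO control - heat-killed control) x 100, from duplicate wells in two independent experiments.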

[2] = tested on: Schistosoma mansoni schistosomula (NMRI); test: phenotypic severity score (0-4); higher = more antischistosomal effect, active = 2 or more; conditions: 10 µM
[3] = tested on: Schistosoma mansoni schistosomula (Liberian); test: drug effect (1 - score/DMSO control score) (fraction); higher = more antischistosomal effect, active = 0.5 or more; extreme values may be limits of the assay; conditions: 10 µM
Summary of the method: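 Schistosomula of the Liberian strain of Schistosoma mansoni were mechanically transformed from cercariae, pre-incubated for at least 12 h, and placed at 50 per well in flat-bottom 96-well plates with Medium 199 containing 5% FCS. Compounds were tested in duplicate at 10 µM at 37 °C and 5% CO2, alongside wells holding 0.1% DMSO. Parasites were scored visually at 10× after 24, 48 and 72 h on a quarter-point scale running from 3 (normal) to 0 (dead). Drug effect came from the mean test-well score relative to the mean DMSO-well score, with negative values set to zero and plates accepted only when the DMSO wells averaged at least 2.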
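Throughout, for phenotypic severity score (0-4): visual microscopic scoring of shape, motility and density changes versus 0.5% DMSO solvent controls, one point per descriptor, degeneracy or death scored 4, mean of duplicate wells.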

Row | SMILES | XTT viability [1] [%] | phenotypic severity score ([2]; 24 h) | phenotypic severity score ([2]; 48 h) | phenotypic severity score ([2]; 72 h) | drug effect ([3]; 24 h) | drug effect ([3]; 48 h) | drug effect ([3]; 72 h)
1 | CCCCS(=O)(=O)Nc1ccc2cnn(C)c2c1 | 141 | 0 (inactive) | 0 (inactive) | 0 (inactive) | 0.0811 (inactive) | 0.111 (inactive) | 0.0625 (inactive)
2 | O=[N+]([O-])c1cn2c(n1)OC[C@@H](OCc1ccc(OC(F)(F)F)cc1)C2 | 158 | 0 (inactive) | 0 (inactive) | 0 (inactive) | 0.2 (inactive) | 0.167 (inactive) | 0.312 (inactive)
3 | Nc1nc(N)c2c3c(sc2n1)CN(Cc1ccccc1)CC3 | 131 | 0 (inactive) | 0 (inactive) | 0 (inactive) | 0.15 (inactive) | 0.278 (inactive) | 0.438 (inactive)
4 | CC1COC2(CCN(c3nc(=O)c4cc(C(F)(F)F)cc([N+](=O)[O-])c4s3)CC2)O1 (centres undefined) | 80 | 1 (inactive) | 0 (inactive) | 0 (inactive) | 0.136 (inactive) | 0.25 (inactive) | 0.291 (inactive)
5 | Cc1cc(C(=O)Nc2cnn(Cc3ccc(Cl)cc3Cl)c2)no1 | 91.7 | 0 (inactive) | 0 (inactive) | 0 (inactive) | 0.182 (inactive) | 0.1 (inactive) | 0.127 (inactive)
6 | CCOC(=O)c1cc(-c2csc(Nc3c(C)cc(C)cc3C)n2)on1 | 95.6 | 1 (inactive) | 1 (inactive) | 0 (inactive) | 0.182 (inactive) | 0.3 (inactive) | 0.291 (inactive)
7 | COc1ccc2nc(C)cc(OCC(=O)NCc3ccccc3)c2c1 | 74.7 | 0 (inactive) | 0 (inactive) | 0 (inactive) | 0.0526 (inactive) | 0.0556 (inactive) | < 0 (inactive)
8 | CCCn1c(NC(=O)c2ccc3ccccc3n2)nc2ccccc21 | 5.68 | 1 (inactive) | 0 (inactive) | 0 (inactive) | 0.2 (inactive) | 0.278 (inactive) | 0.312 (inactive)
9 | Cc1ccc(S(=O)(=O)N2CCN(C(=O)c3cc(-c4ccccc4)[nH]n3)CC2)cc1 | 82.6 | 2 (active) | 2 (active) | 1 (inactive) | 0.455 (inactive) | 0.75 (active) | 0.836 (active)
10 | CCc1ccc(C(NCc2nc(N)nc(N(C)C)n2)C(C)C)cc1 (centres undefined) | 99.2 | 0 (inactive) | 0 (inactive) | 0 (inactive) | < 0 (inactive) | < 0 (inactive) | 0.111 (inactive)
11 | NS(=O)(=O)c1cncc(-c2ccc3nccc(-c4cn[nH]c4)c3n2)c1 | 98.4 | 0 (inactive) | 0 (inactive) | 0 (inactive) | 0.135 (inactive) | 0.111 (inactive) | 0.312 (inactive)
12 | Cc1ccc(S(=O)(=O)Nc2ccc(CN3CCN(C(=O)c4cccc(C#N)c4)CC3)cc2)cc1 | 131 | 0 (inactive) | 1 (inactive) | 1 (inactive) | 0.05 (inactive) | 0.0556 (inactive) | 0.0625 (inactive)
13 | CCc1nc2ccc(Cl)cn2c1C(=O)NCc1ccc(N2CCC(c3ccc(OC(F)(F)F)cc3)CC2)cc1 | 66.8 | 1 (inactive) | 0 (inactive) | 0 (inactive) | 0.105 (inactive) | 0.0556 (inactive) | < 0 (inactive)
14 | COC(=O)Nc1nc2cc(C(=O)c3ccccc3)ccc2[nH]1 | 71.1 | 0 (inactive) | 0 (inactive) | 0 (inactive) | 0.15 (inactive) | 0.189 (inactive) | 0.278 (inactive)
15 | N=C(N)c1ccc(OCCCCCOc2ccc(C(=N)N)cc2)cc1 | 81.9 | 0 (inactive) | 0 (inactive) | 0 (inactive) | < 0 (inactive) | < 0 (inactive) | < 0 (inactive)
16 | CCC(Sc1nc2ccccc2o1)C(=O)Nc1nccs1 (centres undefined) | 7.06 | 2 (active) | 4 (active) | 4 (active) | 0.182 (inactive) | 1 (active) | 1 (active)
17 | CCn1cnc2c(Nc3cc(F)cc(F)c3)nc(C#N)nc21 | 97.7 | 4 (active) | 4 (active) | 4 (active) | 0.351 (inactive) | 0.889 (active) | 0.75 (active)
18 | c1ccc(Oc2ccc(-c3cc(N4CCOCC4)[nH]n3)cc2)cc1 | 112 | 0 (inactive) | 0 (inactive) | 0 (inactive) | 0.15 (inactive) | 0.297 (inactive) | 0.152 (inactive)
19 | NC(CC(=O)c1ccc(Cl)cc1Cl)C(Cl)(Cl)Cl (centres undefined) | 69.2 | 0 (inactive) | 0 (inactive) | 0 (inactive) | 0.0455 (inactive) | 0.1 (inactive) | 0.158 (inactive)

Row | SMILES | XTT viability [1] [%] | phenotypic severity score ([2]; 24 h) | phenotypic severity score ([2]; 48 h) | phenotypic severity score ([2]; 72 h) | drug effect ([3]; 24 h) | drug effect ([3]; 48 h) | drug effect ([3]; 72 h)
20 | CCC(C)NC(=O)c1ccc(NC(=O)C2(c3ccccc3)CCCC2)cc1 (centres undefined) | 90.6 | 0 (inactive) | 0 (inactive) | 0 (inactive) | 0.05 (inactive) | 0.027 (inactive) | 0.0303 (inactive)
21 | CN1CCN(CCCOc2ncc(Nc3ncc(-c4ccc(C(F)(F)F)c(F)c4)nc3C(N)=O)cn2)CC1 | 5.2 | 3 (active) | 3 (active) | 3 (active) | 1 (active) | 1 (active) | 1 (active)
22 | NC(=O)c1cc(-c2ccsc2)ccc1OCCOc1ccccc1 | 89.5 | 0 (inactive) | 0 (inactive) | 0 (inactive) | 0.158 (inactive) | 0.111 (inactive) | < 0 (inactive)
23 | CC(C)(C)OC(=O)N1CCC(Cn2nc(-c3cnc4ccccc4c3)c3c(N)ncnc32)CC1 | 125 | 1 (inactive) | 4 (active) | 4 (active) | 0.405 (inactive) | 0.444 (inactive) | 0.688 (active)
24 | COc1ccc(-c2nc(-c3cccc(NC(=O)Cc4ccc(F)cc4)c3)no2)cc1OC | 137 | 0 (inactive) | 0 (inactive) | 1 (inactive) | 0.182 (inactive) | 0.2 (inactive) | 0.182 (inactive)
25 | N#Cc1ccc(-c2cnc(N)c(-c3ccc(C(N)=O)cc3)n2)cc1 | 113 | 2 (active) | 2 (active) | 4 (active) | 0.027 (inactive) | 0.333 (inactive) | 0.5 (active)
26 | COc1cccc(OCC(=O)c2ccc(Br)cc2)c1 | 101 | 0 (inactive) | 0 (inactive) | 0 (inactive) | 0.182 (inactive) | 0.2 (inactive) | 0.127 (inactive)
27 | O=C(NCc1cc(Cl)cc(Cl)c1)c1c(C(F)(F)F)nc2ccccn12 | 93.7 | 0 (inactive) | 1 (inactive) | 0 (inactive) | 0.158 (inactive) | 0.333 (inactive) | 0.312 (inactive)
28 | CC(C(=O)Nc1ccc2oc(-c3ccncc3)nc2c1)c1ccccc1 (centres undefined) | 89.9 | 1 (inactive) | 0 (inactive) | 0 (inactive) | 0.182 (inactive) | 0.35 (inactive) | 0.345 (inactive)
29 | O[C@@H](c1cc(C(F)(F)F)nc2c(C(F)(F)F)cccc12)[C@H]1CCCCN1 | -0.139 | 4 (active) | 4 (active) | 4 (active) | 0.955 (active) | 1 (active) | 1 (active)
30 | Clc1ccc(CCNc2cc(-c3ccccc3)nc3ncnn23)cc1 | 83.9 | 0 (inactive) | 1 (inactive) | 0 (inactive) | 0.136 (inactive) | 0.2 (inactive) | 0.127 (inactive)
31 | CO[C@H]1/C=C/O[C@@]2(C)Oc3c(C)c(O)c4c(O)c(/c(=C/NN5CCN(C)CC5)c(O)c4c3C2=O)=N\C(=O)/C(C)=C\C=C/[C@H](C)[C@H](O)[C@@H](C)[C@@H](O)[C@@H](C)[C@H](OC(C)=O)[C@@H]1C | 116 | 0 (inactive) | 0 (inactive) | 0 (inactive) | 0.0455 (inactive) | 0.05 (inactive) | 0.105 (inactive)
32 | O=C(NCCN1CCCC1)c1cc(NCCN2CCOCC2)nc2ccc(Cl)cc12 | 146 | 0 (inactive) | 0 (inactive) | 0 (inactive) | 0.15 (inactive) | 0.222 (inactive) | 0.438 (inactive)
33 | O=C(NCCN1CCCC1)c1cc(NCCCCN2CCC(F)(F)CC2)nc2ccc(Cl)cc12 | 86.9 | 2 (active) | 4 (active) | 4 (active) | 0.3 (inactive) | 0.389 (inactive) | 0.562 (active)
34 | CC(Oc1cccc(Cl)c1)C(=O)Nc1ccc2oc(-c3ccncc3)nc2c1 (centres undefined) | 109 | 1 (inactive) | 0 (inactive) | 0 (inactive) | 0.318 (inactive) | 0.45 (inactive) | 0.564 (active)
35 | O=C(Nc1cccc(-c2ccc(NCCCN3CCCC3)nc2)c1)c1ccccc1 | 67.8 | 1 (inactive) | 2 (active) | 4 (active) | 0.2 (inactive) | 0.459 (inactive) | 0.515 (active)
36 | Nc1ncnc2c1c(-c1cnc3ccccc3c1)nn2CC1CCNCC1 | 169 | 0 (inactive) | 0 (inactive) | 0 (inactive) | 0.2 (inactive) | 0.278 (inactive) | 0.5 (active)
37 | CCNC(=O)C(C)Nc1nc(-c2cccnc2)nc2sc(C)c(C)c12 (centres undefined) | 81.9 | 0 (inactive) | 0 (inactive) | 0 (inactive) | < 0 (inactive) | < 0 (inactive) | 0.111 (inactive)
